Calls of active or inactive are those of the source. Rule for the calls: active = hit-call score of the fitted dose curve at least 0.9, where 1 is the maximum; inactive = score below 0.9.
What follows are compounds tested against Nuclear respiratory factor 1 (Homo sapiens) (UniProt Q16656) (assay: ATG_NRF1_CIS: Attagene CIS-FACTORIAL HepG2 Assay for human Nuclear Respiratory Factor 1 (NRF1) Orphan Gene (AID 2282987)). Details: HepG2 NRF1 cis-element reporter, Attagene multiplex; actives raise or lower the signal.
Protocol: ATG_CIS is a cell-based, multiplexed-readout assay that uses HepG2, a human liver cell line, with measurements taken at 24 hours after chemical dosing in a 24-well plate.ATG_NRF1_CIS is one of 52 assay component(s) measured or calculated from the ATG_CIS assay. It is designed to make measurements of mRNA induction, a form of inducible reporter, as detected with fluorescence intensity signals by Reverse transcription polymerase chain reaction (RT-PCR) and Capillary electrophoresis technology.Data from the assay component ATG_NRF1_CIS was analyzed into 1 assay endpoint. This assay endpoint, ATG_NRF1_CIS, was analyzed with bidirectional fitting relative to DMSO as the negative control and baseline of activity. Using a type of inducible reporter, measures of mRNA for gain or loss-of-signal activity can be used to understand the reporter gene at the transcription factor-level as they relate to the gene NRF1. Furthermore, this assay endpoint can be referred to as a primary readout, because this assay has produced multiple assay endpoints where this one serves a reporter gene function. To generalize the intended target to other relatable targets, this assay endpoint is annotated to the dna binding intended target family, where the subfamily is nuclear respiratory factors.
Human liver HepG2 cells are transiently transfected with multiple reporter transcription units (MRTUs) in 6-well plates using FuGene 6 reagent (Roche; 3 ml FuGene/1 mg DNA). The MRTU constructs are regulated by a cis-regulating element (promoter). […] A major difference between the CIS and TRANS system is that in CIS activities of endogenous TFs are measured, whereas the TRANS assay evaluates changes in activities of exogenous, chimeric NR-Gal4 proteins. […] At the end of 24 hour incubation, total RNA was isolated using TriZol reagent (Invitrogen). The isolated RNA is then reverse-transcribed using oligo(dT) primer and Mo-MLV reverse transcriptase (Invitrogen) with DNAse I (Ambion) treatment for 30 min. The one-tenth of the produced cDNA was amplified by PCR using Taq DNA polymerase (Invitrogen) and two reporter sequence-specific primers. The PCR products were fluorescently labeled by primer extension with 6-arboxyfluorescein (6-FAM) 5'-labeled reporter sequence-specific primer (2 min at 95 C, 20 s at 68 C and 10 min at 72 C) and these products were digested with 5U of HpaI (New England Biolabs) for 2h at 37 C. The fragments were purified using Qiaquick PCR columns (Qiagen), analyzed on an ABI 3130xL genetic analyzer (Applied Biosystems) with peak positions identified by using a set of X-rhodamine (ROX)-labeled MapMarker1000 molecular weight standards (BioVentures). The raw capillary electrophoresis data was processed using Attagraph software (Attagene).

Sequence of Nuclear respiratory factor 1 (Homo sapiens) (Q16656 whole entry, looked up): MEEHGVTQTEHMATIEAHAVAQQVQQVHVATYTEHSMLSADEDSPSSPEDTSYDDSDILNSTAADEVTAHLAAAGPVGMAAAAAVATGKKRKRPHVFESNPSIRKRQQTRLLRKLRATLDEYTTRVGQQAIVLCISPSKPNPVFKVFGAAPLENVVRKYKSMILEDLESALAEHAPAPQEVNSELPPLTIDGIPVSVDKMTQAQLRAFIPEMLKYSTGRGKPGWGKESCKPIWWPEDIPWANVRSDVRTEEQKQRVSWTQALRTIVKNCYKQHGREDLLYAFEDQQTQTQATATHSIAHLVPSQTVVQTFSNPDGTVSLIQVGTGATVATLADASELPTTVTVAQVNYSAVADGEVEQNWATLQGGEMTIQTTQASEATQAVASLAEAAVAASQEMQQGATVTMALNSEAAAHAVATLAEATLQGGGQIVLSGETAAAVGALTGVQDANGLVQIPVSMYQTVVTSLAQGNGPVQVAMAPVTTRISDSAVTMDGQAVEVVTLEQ

SMILES	outcome	AC50
OCCCCO	inactive	
CCC[CH2][Sn]([CH2]CCC)([CH2]CCC)[CH2]CCC	inactive	
O=C(NC(=O)c1c(F)cccc1F)Nc1cc(Cl)c(Oc2ncc(C(F)(F)F)cc2Cl)c(Cl)c1	inactive	
O=C1C=CC(=O)c2ccccc21	inactive	
O=C(CBr)c1ccc(O)cc1	inactive	
CCCCOC(C)=O	inactive	
C[CH2][Hg][S]c1ccccc1C(=O)O	inactive	
BrCC(Br)c1ccccc1 (stereo not given)	inactive	
N#Cc1ccccc1N	inactive	
CCOP(=S)(OCC)SCSc1cc(Cl)ccc1Cl	inactive	
C#C[C@]1(O)CC[C@H]2[C@@H]3CCC4=CC(=O)CC[C@]4(C)[C@H]3CC[C@@]21C	inactive	
BrCCCCBr	inactive	
O=C(NC(=O)c1c(F)cccc1F)Nc1ccc(Cl)cc1	inactive	
C[C@@H]1O[C@@H](O[C@H]2C[C@@H](O)[C@]3(CO)[C@H]4[C@H](O)C[C@]5(C)[C@@H](C6=CC(=O)OC6)CC[C@]5(O)[C@@H]4CC[C@]3(O)C2)[C@H](O)[C@H](O)[C@H]1O	inactive	
c1cc[c]([Sb]([c]2ccccc2)[c]2ccccc2)cc1	inactive	
C1CCC(C2CCCCC2)CC1	inactive	
CC(c1ccccc1)(c1ccc(O)cc1)c1ccc(O)cc1	inactive	
CCCCCCCCCCCCc1cccc(S(=O)(=O)O)c1	inactive	
CC(C)(c1ccc(O)c(-c2ccccc2)c1)c1ccc(O)c(-c2ccccc2)c1	inactive	
CC(C)O.CC(C)O.OCCN(CCO)CCO.OCCN(CCO)CCO.[Ti]	inactive	

SMILES	outcome	AC50
CN(N=O)C(N)=O	inactive	
CC[N+](CC)(CC)CC	inactive	
O=[N+]([O-])c1cccc2ccccc12	inactive	
Cc1cccc(C)c1NC(=O)CN1CCCC1=O	inactive	
O=C(CCl)Nc1ccccc1		35.2 µM (active)
O=S(=O)(F)C(F)(F)C(F)(F)C(F)(F)C(F)(F)F	inactive	
CC(C)CP(=S)(S)CC(C)C	inactive	
CC(C)(C)c1cc([N+](=O)[O-])cc(C(C)(C)C)c1O	inactive	
CCCCCCCCCCCCOS(=O)(=O)O	inactive	
CCCCCCCCBr	inactive	
CC(C)(C)c1ccc(CCOc2ncnc3ccccc23)cc1	inactive	
C#CCOC(=O)/C=C(C)/C=C/CC(C)CCCC(C)C (stereo not given)	inactive	
Cc1cc(-c2cc(C)c(N)c(C)c2)cc(C)c1N	inactive	
O=C(O)CC(O)(CC(=O)O)C(=O)O	inactive	
CC1(C)[C@H](C(=O)O[C@H](C#N)c2cccc(Oc3ccccc3)c2)[C@@H]1/C=C(\Cl)C(F)(F)F	inactive	
CCOC(=O)CCN(SN(C)C(=O)Oc1cccc2c1OC(C)(C)C2)C(C)C	inactive	
Nc1ccc(N)cc1	inactive	
CC(C)[C@@H](Nc1ccc(C(F)(F)F)cc1Cl)C(=O)OC(C#N)c1cccc(Oc2ccccc2)c1 (stereo not given in full)	inactive	
Cc1ccccc1OP(=O)(Oc1ccccc1)Oc1ccccc1	inactive	
O=S1OC[C@@H]2[C@H](CO1)[C@]1(Cl)C(Cl)=C(Cl)[C@@]2(Cl)C1(Cl)Cl (stereo not given in full)	inactive	
